# High-throughput results deposited in PubChem by National Center for Advancing Translational Sciences (NCATS).
# Shown are actives, neighbours in structure and some others; about 9.5% of the full set was active somewhere.
# Pf growth 96h: inhibits malaria parasite growth, 96 h. P. falciparum luciferase reporter growth, 96 h. Potency, µM (series often up to 28.7 µM), actives largely listed as inhibitors. 320,000 tested, 6.9% active; active = well fitted inhibition curve with a large enough effect; inconclusive = small, poorly fitted or top-dose-only effect, or another doubt; inactive = no such curve, though single readings can be large or run the other way
#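 Two parasite generations (96 h, 37 C, 5% CO2) of compound exposure in infected erythrocytes (0.05% parasitemia, 2% hematocrit). Luciferase-reporter P. falciparum; decreased luminescence indicates inhibited growth, aimed at apicoplast-acting delayed death.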
# RE007 growth inh: less growth of the S. pombe RE007 Vpr strain. Potency, µM (titrated, usually from 92.2 µM), hits mostly inhibitors. S. pombe RE007 Vpr strain, BacTiter-Glo ATP luminescence, 24 h. 360,000 tested, 0.21% active; active = well fitted falling curve with a large enough effect; inconclusive = small, poorly fitted or top-dose-only effect; inactive = no such curve, though single readings can be large or run the other way; also: nearly all actives have a fitted effect of over 50% in size
#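 Fission yeast RE007 carrying one integrated HIV-1 vpr copy, seeded at OD 0.01 in PMG+AL medium with 23 nL pinned compound. Grown 24 h at 30 degrees; viability read by BacTiter-Glo luminescence after 5 min.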
# SARS PLpro yeast: inhibitors of SARS-CoV papain-like protease in yeast | S. cerevisiae expressing SARS-CoV PLpro, growth rescue | 330,000 tested, 0.19% active | AID 485353 | Potency, µM (highest dose often 32.9 µM), hits mostly activators; also: nearly all actives have a fitted effect of over 55% in size
# Pf growth 48h: inhibits P. falciparum growth in the first generation, 48 h; P. falciparum luciferase growth in erythrocytes, 48 h; Potency, µM (highest dose often 28.7 µM), hits mostly inhibitors; 310,000 tested, 5.9% active; active = well fitted inhibition curve with a large enough effect; inconclusive = small, poorly fitted or top-dose-only effect, or another doubt; inactive = no such curve, though single readings can be large or run the other way
#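 Compounds are pin-transferred into medium, infected erythrocytes (2% hematocrit, 0.1% parasitemia final) are added, and plates sit one parasite generation at 37 C in 5% CO2. Detection reagent is then added and luminescence measured.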
# NS1 function inh: inhibitors of influenza NS1 protein function; Potency, µM (titrated, usually from 46.1 µM); 270,000 tested, 0.4% active; also: actives are rising curves; nearly all actives have a fitted effect of over 50% in size
#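 Recovery from NS1-induced slow growth read by OD600 in budding yeast switched to galactose assay medium (pH 6.0, -URA) at 1:100 dilution. Compound 23 nl per well; the matching strain lacking NS1 serves as control.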
# Hits are given with their value; - = inactive; ? = inconclusive; . = no result shown; [ ] = remark or other dose. Unless noted, calls follow the shape of the full dose curve.
SMILES,Pf growth 96h,RE007 growth inh,SARS PLpro yeast,Pf growth 48h,NS1 function inh
CC1CCN(C2=C(NS(=O)(=O)c3ccc(Br)cc3)C(=O)c3ccccc3C2=O)CC1,?,-,-,?,-
CCc1cccc(NS(=O)(=O)c2ccc3c(c2)n(C)c(=O)n3C)c1,4.7µM,-,-,-,-
O=C(O)c1cccc(CN2CCCCC2)c1,.,.,.,.,-
COCCNC(=O)CC(c1ccccc1)c1ccccc1,9.3µM,-,-,.,-
CCCCCCCCCCOCC(O)CN (stereo not given),12µM,.,.,?,.
O=C1CC(N2CCOCC2)C(=O)N1c1cccc(Cl)c1 (stereo not given),?,?,-,-,-
Cc1ccc(CN2C(=O)C3CCCN3c3ccc(S(=O)(=O)N4CCOCC4)cc32)cc1 (stereo not given),1.7µM,.,-,4.7µM,-
CC(C)c1ccc(NC(=O)CN2C(=O)COc3ccc(S(=O)(=O)N4CCOCC4)cc32)cc1,-,-,-,-,-
Cc1ccc(S(=O)(=O)N(CC(=O)Nc2ccccc2C(=O)O)c2ccccc2)cc1,-,-,-,-,-
Clc1ccc2c(NNc3ccccc3Cl)ccnc2c1,?,-,-,?,-
CCCC(=O)NC(c1ccc(Cl)cc1)c1ccc2cccnc2c1O (stereo not given),-,?,-,?,-
CCOc1cc(C2NC(=O)NC(C)=C2C(=O)OCc2ccccc2)ccc1O (stereo not given),-,-,-,2.3µM,-
O=C(CN1CCC(NC(=O)C2CCCCC2)CC1)Nc1cccc(F)c1,-,-,-,-,-
COC(=O)c1ccccc1NC(=O)CSc1nc2ccsc2c(=O)n1Cc1ccc(C(=O)O)cc1,.,-,.,.,.
Cc1ccc(NC(=O)CN2CCOCC2)cc1C,-,-,-,-,-
N#Cc1cn(CCOc2ccc(F)cc2)c2ccccc12,-,-,-,10.4µM,-
CCc1cccc(NC(=O)CCNS(=O)(=O)c2cc(Br)cnc2N)c1,-,-,-,13µM,-
COc1ccc(-c2c(C)nn3c(N4CCC(C(=O)NCCN(C)C)CC4)cc(C)nc23)cc1OC,-,-,-,10µM,-
CCOC(=O)C1=C(C)N=c2s/c(=C/c3ccccc3)c(=O)n2C1c1ccc(OC)c(OC)c1 (stereo not given),?,-,-,?,-
C/C(=N\NC(=O)c1cccc(Br)c1)c1ccccn1,-,?,?,0.74µM,-
O=C(NCc1ccncc1)C1Cc2c(-c3ccccc3Oc3ccccc3)ccnc2O1 (stereo not given),.,-,.,.,.
O=C(c1cccnc1)C1Cc2ccccc2C1=O (stereo not given),7.4µM,?,-,?,-
CCCN1CCN(C(=O)CN2C(=O)COc3ccc(S(=O)(=O)N(CC)CC)cc32)CC1,2.94µM,-,-,-,-
COc1ccc(N(C)S(=O)(=O)c2cccc(C(=O)NC3CCC(C)CC3)c2)cc1 (stereo not given),?,-,-,-,-
CC(C)(C)c1ccc(O)c(CN(Cc2cc(C(C)(C)C)ccc2O)c2ccccc2)c1,.,.,.,.,-
SMILES,Pf growth 96h,RE007 growth inh,SARS PLpro yeast,Pf growth 48h,NS1 function inh
Cc1cccc(OC(C)C(=O)Nc2cc(Cl)ccc2-n2cncn2)c1 (stereo not given),?,-,-,4.1µM,.
O=C(NCC1COc2ccccc2O1)c1ccc(Cl)c(S(=O)(=O)N2CCOCC2)c1 (stereo not given),13.1µM,-,-,?,.
COc1ccccc1NC(=O)Cn1c(CCC(=O)O)ccc1-c1ccccc1,-,-,-,-,.
CC(=O)Nc1c(C(=O)O)oc2ccc(Cl)cc12,2.6µM,-,-,-,-
CCOc1ccc(-c2noc(CCC(=O)O)n2)cc1,12µM,-,-,.,-
COc1cccc(CNC(=O)[C@@H]2CCCN2C(=O)[C@@H]2CCCN2)c1,.,-,.,.,.
CCc1cc2c(=O)c(-c3nc4ccccc4n3C)coc2c(CN2CCCCC2)c1O,2.9µM,-,-,-,-
CC1(C)C(=O)OC(c2cccs2)C(C)(C)C1=O (stereo not given),1.85µM,-,-,-,?
CCC(NC(=O)Cc1cccs1)c1ccccc1 (stereo not given),5.86µM,-,-,-,-
COC(=O)[C@@]1(Cc2ccc(F)cc2)[C@H]2c3cc(C(=O)N4CCCC4)n(CCc4ccc(OC)c(Br)c4)c3C[C@H]2CN1C(=O)c1ccccc1,.,-,.,.,.
COc1ccc(COc2cc(-c3cccc(OC)c3)nc3ccc(NC(=O)c4ccc(Cl)cc4)cc23)cc1,3.7µM,-,-,2.1µM,-
Cn1c(SCC(=O)N2CCN(c3ccccc3)CC2)nnc1-c1ccncc1,12µM,-,-,-,-
O=C(CC[C@H]1O[C@@H](n2ccc(=O)[nH]c2=O)[C@H](O)[C@@H]1O)N[C@H](Cc1ccccc1)C(=O)NCC1CCCO1 (stereo not given in full),.,-,.,.,.
CCOc1ccccc1N1CCN(CC(O)COc2ccc3c(C)cc(=O)oc3c2)CC1 (stereo not given),-,-,-,8.3µM,-
CCCCn1c(CN2CCN(c3cccc(Cl)c3)CC2)nc2c1c(=O)[nH]c(=O)n2C,-,-,-,?,-
COc1ccc(-c2cn[nH]c2-c2ccc(OCC(=O)NN)cc2O)cc1OC,?,-,-,?,-
CC(=O)Nc1ccc(C(=O)N/C(=C\c2ccccc2)C(=O)Nc2cccc(C(=O)O)c2)cc1,-,-,-,?,-
CCCn1c(-c2ccc(C(=O)OC)cc2)nc2c1c(=O)[nH]c(=O)n2Cc1ccccc1,-,-,-,-,-
COc1cccc2[nH]c3c(N4CCc5ccccc5C4)ncnc3c12,?,-,-,?,-
O=C(Nc1ccn(Cc2c(F)c(F)cc(F)c2F)n1)c1ccc(COc2ccccc2Cl)cc1,0.23µM,-,-,?,-
COc1ccc(OC)c(S(=O)(=O)N2CCN(c3c(C)cccc3C)CC2)c1,4.7µM,-,-,?,-
CC(=O)c1ccc(S(=O)(=O)N(C)CCCC(=O)NCc2ccc3c(c2)OCO3)cc1,?,-,-,?,.
Cn1cc(S(=O)(=O)NC[C@H]2O[C@@H](n3cnc4c(N)ncnc43)[C@H](O)[C@@H]2O)cn1,.,-,-,.,.
O=[N+]([O-])c1ccc(O)c(/C=N/NC(=S)Nc2ccc(Cl)cc2Cl)c1,0.83µM,-,-,2.1µM,-
NS(=O)(=O)c1ccc(CCNC(=O)COC(=O)C2COc3ccccc3O2)cc1 (stereo not given),.,-,-,.,.
CCOC(=O)c1nn(-c2ccc(OCC)cc2)c2nc(-c3ccco3)c(C#N)c(=O)n12,?,-,-,12µM,-
N#CC(C(=O)Nc1cccc(Cl)c1)=C1Nc2ccccc2N1,-,-,-,-,-
C#CCOCCOCCOCCNc1nc(N2CCN(C(=O)CCCCCCCCCCNC(=O)[C@H](CO)n3cc(CCCSC)nn3)CC2)nc(N2CCN(C(=O)CCCCCCCCCCNC(=O)[C@H](CCCCN)n3cc(C[C@@H](C)CC)nn3)CC2)n1,1.85µM,.,-,1.31µM,.
